Bioassay records: PubChem, several laboratories
IL1B NFkB pot: enhances IL-1B driven NFkB nuclear translocation | 94,000 compounds, 0.3% hits | AID 819 | HUVEC IL-1B NFkB p65 nuclear translocation imaging | activation, % at 2 µM;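 active means activation above 40%, about the mean plus 3 SD, also judged a hit on visual image review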;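 further: percent activation is computed from the nuclear over cytoplasmic p65 intensity ratio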
HUVEC tox IL1B: HUVEC cytotoxicity counter-screen, IL-1B stimulated; HUVEC cell count loss, Hoechst imaging; cell count reduction, % at 2 µM; 94,000 compounds, 0.41% hits;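 active means cell count reduction more than 3 SD above the screen-wide mean, cut at about 70% in these data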;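 further: normalized per plate to untreated control cells as the no-loss baseline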
JNK3 inh: inhibitors of human JNK3 kinase. purified JNK3 kinase activity, HTS. inhibition, % at 8 µM. 60,000 compounds, 0.61% hits. P53779. AID 746; in the data active means inhibition above about 17%;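 further: 0% = DMSO and 100% = reference inhibitor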
NFkB transloc inh: blocks IL-1B driven NFkB nuclear translocation in HUVEC cells; HUVEC IL-1B NFkB p65 nuclear translocation imaging; inhibition, % at 2 µM; 94,000 compounds, 0.43% hits;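 active means inhibition above about 30% together with a positive call from visual inspection of the well image, limit read from the data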;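 further: nuclear over cytoplasmic p65 intensity ratio measured by imaging; 0% = IL-1B stimulated DMSO wells and 100% = unstimulated DMSO wells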
FAK inh: inhibitors of human focal adhesion kinase; Q05397; biochemical FAK kinase activity assay; inhibition, %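 (tested at 7 µM)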; 97,000 compounds, 0.84% hits; in the data active means inhibition above about 19%;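 further: 0% = DMSO and 100% = reference compound high control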
PTK2B oligo ant: antagonists of human Pyk2 oligomerization; Q14289; Q293 cells, Pyk2 FERM NanoBiT luminescence; stronger effect = lower value; z-score (the deposit names both 25 µM and 10 µM); 99,000 compounds, 0.83% hits;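 active means Z-score of -3 or lower, scaled per plate to the spread of control and sample wells; inactive means z-score above -3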;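 further: negative z-score means lost luminescence so less FERM oligomerization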
* hit, by the source's call; / = not tested or not shown. Rows were chosen to be rich in hits. Some 2.4% of all compounds tested hit in one or more screens of this group.

SMILES	IL1B NFkB pot	HUVEC tox IL1B	JNK3 inh	NFkB transloc inh	FAK inh	PTK2B oligo ant
FC(F)(F)c1nc(-c2cccs2)ncc1-c1nnnn1-c1ccc(Cl)cc1	13	13	/	-13	5	-3.1*
O=C(O)CCCCCNS(=O)(=O)c1ccc(Cl)cc1	-47	-83	-7	47*	-5	-0.51
CC(C)Oc1ccc(Cn2c(=O)sc3ccccc32)cc1	-3	21	/	3	0	-3.3*
CN(C)c1ccc(/C=C/C=C2/SC(=S)N(c3ccccc3)C2=O)cc1	-16	-20	/	16	-8	-3*
CCOC(=O)c1cnc2ccc(OCC)cc2c1N1CCN(c2ccccc2)CC1	22	1	/	-22	-2	-2.1
CC(=O)N/C(=C/c1ccc2c(c1)OCO2)C(=O)NCCCO	9	-7	/	-9	1	-0.59
OCCSc1ncnc2c1oc1ccccc12	-32	-10	7	32*	8	2.7
[O-]/[N+](=C\c1ccccc1)[C@@H]1CCCC[C@@H]1/[N+]([O-])=C/c1ccccc1	-12	93*	5	12	-5	-0.75
N#Cc1ccc(CSc2ncnc3c2cnn3Cc2ccccc2)cc1	15	-34	-7	-15	-2	-1.1
CC(C)c1nc(SCC(=O)Nc2ccc(N3CCOCC3)cc2)c2ccccc2n1	7	-28	/	-7	34*	-0.28
O=c1cc(CN2CCN(S(=O)(=O)c3ccc4c(c3)OCCO4)CC2)c2ccc(O)cc2o1	8	2	/	-8	2	-3.9*
CC(/C=N/Nc1nnc2c(n1)[nH]c1ccccc12)=C\c1ccco1	65*	4	/	-65	2	-0.53
Cc1onc(-c2c(F)cccc2Cl)c1C(=O)Nc1nc2c(s1)CCCC2	-11	-14	4	11	-1	-3.6*
COc1ccc(S(=O)(=O)N(C)CC(=O)Nc2ccc3c(c2)OCO3)cc1	-27	-9	/	27	-2	0.24
CC(=O)Nc1ccc(S(=O)(=O)N2CCN(c3nc(NC4CCCC4)c4ccccc4n3)CC2)cc1	-4	-14	-6	4	-3	-3*
Cc1cc(C)nc(NN2C(=O)/C(=C/c3ccc(O)cc3)SC2=S)n1	9	0	/	-9	1	-3.5*
COc1ccccc1C(=O)NCC(=O)OC(C)C(=O)NC(=O)NC1CCCCC1 (centres undefined)	13	-12	/	-13	-1	0.09
O=C(O)CSc1ccc2ccccc2n1	11	-27	18*	-11	-10	-0.2
O=C1CCCN1CCCNCC(=O)N1c2ccccc2Sc2ccccc21	11	-2	/	-11	3	0.09
CSc1nnc(-c2sc3cc(C(F)(F)F)cnc3c2-c2ccccc2)n1C	/	/	/	/	1	-3.1*
COc1ccc(/C=N/Nc2ncc(-c3ccccc3)cn2)c(OC)c1	-16	-18	/	16	40*	-0.92
O=C(NCCN1CCOCC1)c1ccc2ccccc2n1	-1	-9	/	1	-1	0.31
COC(=O)c1sccc1NC(=O)C12CC3CC(CC(C3)C1)C2	0	5	/	0	1	-0.34
Cc1[nH]c2ccccc2c1Cc1n[nH]c(=S)n1C	3	51	/	-3	1	0.49
COc1ccccc1C1CC(c2ccc(C)cc2)Nc2ncnn21 (centres undefined)	6	-33	-3	-6	0	-0.07
SMILES	IL1B NFkB pot	HUVEC tox IL1B	JNK3 inh	NFkB transloc inh	FAK inh	PTK2B oligo ant
COC(=O)c1c(-c2cccs2)csc1NC(=O)CN1CCOCC1	13	21	23*	-13	9	-1.4
Cc1c(-c2nc(N)nc(Nc3ccccc3)n2)oc2ccccc12	-1	-27	18*	1	8	-1.8
CCN1CCCC1CNC(=O)Cn1cnc2sc(C)c(S(=O)(=O)N3CCC(C)CC3)c2c1=O (centres undefined)	16	-11	/	-16	-3	/
CCOC(=O)c1oc2cc(O)ccc2c(=O)c1-c1ccccc1OC	0	-5	2	0	2	-0.74
CCCn1c(-c2ccc(OC)cc2)nc2ccccc21	7	0	-1	-7	-1	-0.16
CN(C)c1ccnc(SCc2ccccc2Cl)c1C#N	17	-9	15	-17	1	-0.57
Cc1cc(SCCC(=O)O)nc2ccccc12	-6	1	7	6	0	0.2
Clc1ccc(-c2nn3c(Cn4cnc5ccccc54)nnc3s2)c(Cl)c1	/	/	2	/	/	/
Oc1[nH]c2ccccc2c1C=Nc1ccc2c(c1)OCO2	/	/	36*	/	/	-2.1
CC(C)c1nnc(NC(=O)C2CCCCC2)s1	-7	26	-5	7	5	/
COc1cc(OC)cc(-c2nc3ccccc3c(=O)o2)c1	-10	-1	/	10	-1	-2.1
CCN1CCN(c2cc(C)c3cc(NC(=O)c4ccc(OC)c(OC)c4)ccc3n2)CC1	1	-7	/	-1	12	/
COc1ccc(/C=N/NC(=O)C(Cc2c[nH]c3ccccc23)NC(=O)OCC(C)C)cc1[N+](=O)[O-] (centres undefined)	8	-18	/	-8	6	-0.4
CN(C)CCCN1C(=O)c2oc3ccc(F)cc3c(=O)c2C1c1cccnc1 (centres undefined)	/	/	-8	/	/	/
COc1ccc(NC(=O)CSc2nnc(C3CCCCC3)n2-c2ccccc2)cc1	-81	55	/	81*	1	-0.89
CC[n+]1c(/C=C/C=C/N(C(C)=O)c2ccccc2)sc2ccccc21	-57	3	/	57*	13	0.05
Cc1ccc(C2Oc3ccccc3C3=C2C(c2cccs2)n2ncnc2N3)cc1 (centres undefined)	-7	88*	/	7	3	-2
CCOC(=O)Cc1csc(SCC(=O)/C(C#N)=C(\C)N)n1	4	4	0	-4	0	1.1
Cc1oc2ccc(OCC(N)=O)cc2c1C(=O)OC(C)C	27	-12	32*	-26	1	0.28
COCCn1nnnc1C(c1ccc(OC)c(OC)c1)N1CCN(c2nc3ccccc3s2)CC1 (centres undefined)	27	-14	2	-27	2	-3.4*
COC(=O)c1sccc1NC(=O)c1cccnc1	6	28	16	-6	0	0.11
CCOC(=O)N1CCN(c2cc(=O)n(-c3cccc(Br)c3)c(=O)[nH]2)CC1	-2	-23	-4	2	-1	/
Cc1cc(O)c(-c2n[nH]c3c2C(c2cccc(O)c2)N(Cc2cccnc2)C3=O)cc1Cl (centres undefined)	1	-4	3	-1	0	-3.9*
Cc1nn(C)c(C)c1S(=O)(=O)N1CCC(C(=O)NCC2COc3ccccc3O2)CC1 (centres undefined)	42*	-6	0	-42	3	/
Cc1cc(C(=O)Nc2ccc(S(=O)(=O)Nc3nccs3)cc2)c(C)o1	7	-36	2	-7	-8	-0.4
COCC(C)n1c(SCC(=O)NC(=O)Nc2ccc3c(c2)OCCO3)nc2ccccc2c1=O (centres undefined)	0	16	-9	0	3	-1.7
Cc1ccc(NS(=O)(=O)c2cc(C(=O)N3CCOCC3)ccc2C)cc1C	0	-28	6	0	-3	-0.68
c1ccc(-c2onc3cc4c(cc23)OCCO4)cc1	/	/	22*	/	/	0.16
O=C(Nc1ccc(NC(=O)C2CC2)cn1)c1ccccc1Cl	-10	88*	1	10	-1	-0.24
Nn1c(Nc2ccccc2)nc2ccccc2c1=O	-3	1	0	2	9	-0.63
